Laboratory results reported in ChEMBL document CHEMBL5598561, “ASAP - In vitro binding kinetics” (2024).

Molecular target: Nonstructural protein 3 (Zika virus) (UniProt A0A024AXB9)
Conditions: PRVABC59, Concentration 10.0 uM

Nonstructural protein 3 (Zika virus), sequence (A0A024AXB9 as listed by the source): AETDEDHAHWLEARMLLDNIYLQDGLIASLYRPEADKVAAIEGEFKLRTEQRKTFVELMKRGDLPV

O=C(NCc1ccc(F)cc1)[C@H](Nc1ccc2c(c1)CNC2)c1cc(Cl)cc2[nH]ncc12
pKD (Immobilization level 10000.0 pg/mm2, Rmax 51.0 pg/mm2, ka 449498.965 M-1s-1, kd 0.143 1/s): 6.5
pKD (Immobilization level 12000.0 pg/mm2, Rmax 66.0 pg/mm2, ka 240349.747 M-1s-1, kd 0.114 1/s): 6.32
pKD (Immobilization level 13000.0 pg/mm2, Rmax 64.0 pg/mm2, ka 328786.628 M-1s-1, kd 0.139 1/s): 6.37

COC(=O)CNC(=O)[C@H](Nc1ccc2c(c1)CNC2)c1cc(Cl)cc(C2CC2)c1
pKD (Immobilization level 10000.0 pg/mm2, Rmax 43.0 pg/mm2, ka 346362.757 M-1s-1, kd 0.129 1/s): 6.43
pKD (Immobilization level 12000.0 pg/mm2, Rmax 59.0 pg/mm2, ka 177006.564 M-1s-1, kd 0.106 1/s): 6.22
pKD (Immobilization level 13000.0 pg/mm2, Rmax 62.0 pg/mm2, ka 244445.044 M-1s-1, kd 0.134 1/s): 6.26

Cc1cc(C(=O)Nc2ccc3c(c2)CNC3)c2cn[nH]c2c1
pKD (Immobilization level 10000.0 pg/mm2, Rmax 20.0 pg/mm2, ka 694418.255 M-1s-1, kd 0.431 1/s): 6.21
pKD (Immobilization level 12000.0 pg/mm2, Rmax 39.0 pg/mm2, ka 340621.404 M-1s-1, kd 0.261 1/s): 6.12
pKD (Immobilization level 13000.0 pg/mm2, Rmax 29.0 pg/mm2, ka 572465.277 M-1s-1, kd 0.338 1/s): 6.23

O=C(Nc1ccc2c(c1)CNC2)c1cc(Cl)nc2[nH]ncc12
pKD (Immobilization level 10000.0 pg/mm2, Rmax 24.0 pg/mm2, ka 257771.158 M-1s-1, kd 2.862 1/s): 4.96
pKD (Immobilization level 12000.0 pg/mm2, Rmax 48.0 pg/mm2, ka 216828.153 M-1s-1, kd 2.008 1/s): 5.03
pKD (Immobilization level 13000.0 pg/mm2, Rmax 31.0 pg/mm2, ka 263772.69 M-1s-1, kd 2.044 1/s): 5.11

CC(C)(C)c1cc(Br)cc(C(=O)Nc2ccc3c(c2)CNC3)c1
pKD (Immobilization level 10000.0 pg/mm2, Rmax 22.0 pg/mm2, ka 615092.383 M-1s-1, kd 1.528 1/s): 5.61
pKD (Immobilization level 12000.0 pg/mm2, Rmax 78.0 pg/mm2, ka 256799.727 M-1s-1, kd 0.952 1/s): 5.43
pKD (Immobilization level 13000.0 pg/mm2, Rmax 43.0 pg/mm2, ka 306862.061 M-1s-1, kd 1.159 1/s): 5.42

O=C(Nc1ccc2c(c1)CNCC2)c1cc(Cl)cc2[nH]ncc12
pKD (Immobilization level 10000.0 pg/mm2, Rmax 29.0 pg/mm2, ka 396120.04 M-1s-1, kd 1.246 1/s): 5.5
pKD (Immobilization level 12000.0 pg/mm2, Rmax 39.0 pg/mm2, ka 584891.909 M-1s-1, kd 0.796 1/s): 5.87
pKD (Immobilization level 13000.0 pg/mm2, Rmax 25.0 pg/mm2, ka 840035.203 M-1s-1, kd 1.038 1/s): 5.91

O=C(Nc1ccc2c(c1)CNC2)c1cc(Br)cc2[nH]c(C3CCOCC3)nc12
pKD (Immobilization level 10000.0 pg/mm2, Rmax 36.0 pg/mm2, ka 49989.202 M-1s-1, kd 0.558 1/s): 4.95
pKD (Immobilization level 12000.0 pg/mm2, Rmax 42.0 pg/mm2, ka 41393.875 M-1s-1, kd 0.2 1/s): 5.32
pKD (Immobilization level 13000.0 pg/mm2, Rmax 57.0 pg/mm2, ka 35403.894 M-1s-1, kd 0.403 1/s): 4.94

Cn1cc2cc(Cl)cc(C(=O)Nc3ccc4c(c3)CNC4)c2n1
pKD (Immobilization level 10000.0 pg/mm2, Rmax 16.0 pg/mm2, ka 983801.201 M-1s-1, kd 0.863 1/s): 6.06
pKD (Immobilization level 12000.0 pg/mm2, Rmax 34.0 pg/mm2, ka 627028.403 M-1s-1, kd 0.493 1/s): 6.1
pKD (Immobilization level 13000.0 pg/mm2, Rmax 25.0 pg/mm2, ka 951140.583 M-1s-1, kd 0.688 1/s): 6.14

O=C(NC[C@H]1CCCO1)[C@H](Nc1ccc2c(c1)CNC2)c1cc(Cl)cc2[nH]ncc12
pKD (Immobilization level 10000.0 pg/mm2, Rmax 25.0 pg/mm2, ka 729483.46 M-1s-1, kd 0.307 1/s): 6.38
pKD (Immobilization level 12000.0 pg/mm2, Rmax 48.0 pg/mm2, ka 423834.605 M-1s-1, kd 0.21 1/s): 6.31
pKD (Immobilization level 13000.0 pg/mm2, Rmax 36.0 pg/mm2, ka 640560.866 M-1s-1, kd 0.251 1/s): 6.41

Cc1ccc(S(=O)(=O)CNC(=O)[C@H](Nc2ccc3c(c2)CNC3)c2cc(Cl)cc3[nH]ncc23)cc1
pKD (Immobilization level 10000.0 pg/mm2, Rmax 21.0 pg/mm2, ka 226355.861 M-1s-1, kd 0.557 1/s): 5.61
pKD (Immobilization level 12000.0 pg/mm2, Rmax 37.0 pg/mm2, ka 111566.09 M-1s-1, kd 0.368 1/s): 5.48
pKD (Immobilization level 13000.0 pg/mm2, Rmax 27.0 pg/mm2, ka 177747.1 M-1s-1, kd 0.47 1/s): 5.58

O=C(Nc1ccc2c(c1)CNC2)c1cc(Cl)cc2ccncc12
pKD (Immobilization level 10000.0 pg/mm2, Rmax 18.0 pg/mm2, ka 555072.266 M-1s-1, kd 0.336 1/s): 6.22
pKD (Immobilization level 12000.0 pg/mm2, Rmax 46.0 pg/mm2, ka 241038.936 M-1s-1, kd 0.226 1/s): 6.03
pKD (Immobilization level 13000.0 pg/mm2, Rmax 30.0 pg/mm2, ka 431290.6 M-1s-1, kd 0.289 1/s): 6.17

O=C(Nc1ccc2c(c1)OCCNC2)c1cc(Cl)cc2[nH]ncc12
pKD (Immobilization level 10000.0 pg/mm2, Rmax 33.0 pg/mm2, ka 475344.334 M-1s-1, kd 1.334 1/s): 5.55
pKD (Immobilization level 12000.0 pg/mm2, Rmax 41.0 pg/mm2, ka 216924.489 M-1s-1, kd 0.865 1/s): 5.4
pKD (Immobilization level 13000.0 pg/mm2, Rmax 42.0 pg/mm2, ka 331181.332 M-1s-1, kd 1.11 1/s): 5.47

CC(C)c1ccc(Cl)cc1C(=O)Nc1ccc2c(c1)CNC2
pKD (Immobilization level 10000.0 pg/mm2, Rmax 50.0 pg/mm2, ka 207835.98 M-1s-1, kd 5.69 1/s): 4.56
pKD (Immobilization level 12000.0 pg/mm2, Rmax 40.0 pg/mm2, ka 170668.879 M-1s-1, kd 3.145 1/s): 4.74
pKD (Immobilization level 13000.0 pg/mm2, Rmax 24.0 pg/mm2, ka 212611.498 M-1s-1, kd 2.587 1/s): 4.92

CCCN1C(=O)[C@](C#N)(Nc2ccc3c(c2)CNC3)c2ccccc21
pKD (Immobilization level 3900.0 pg/mm2, Rmax 21.0 pg/mm2, ka 159960.868 M-1s-1, kd 3.775 1/s): 4.63
pKD (Immobilization level 5500.0 pg/mm2, Rmax 21.0 pg/mm2, ka 193790.134 M-1s-1, kd 2.393 1/s): 4.91
pKD (Immobilization level 12000.0 pg/mm2, Rmax 14.0 pg/mm2, ka 179346.718 M-1s-1, kd 2.44 1/s): 4.87

O=C(NCC(F)F)[C@H](Nc1ccc2c(c1)CNC2)c1cc(Cl)cc(C2CC2)c1
pKD (Immobilization level 10000.0 pg/mm2, Rmax 47.0 pg/mm2, ka 474542.901 M-1s-1, kd 0.05 1/s): 6.97
pKD (Immobilization level 12000.0 pg/mm2, Rmax 82.0 pg/mm2, ka 199001.376 M-1s-1, kd 0.068 1/s): 6.46
pKD (Immobilization level 13000.0 pg/mm2, Rmax 74.0 pg/mm2, ka 337297.719 M-1s-1, kd 0.055 1/s): 6.78

O=C(NCC1CCOCC1)[C@H](Nc1ccc2c(c1)CNC2)c1cc(Cl)cc2[nH]ncc12
pKD (Immobilization level 10000.0 pg/mm2, Rmax 24.0 pg/mm2, ka 732529.674 M-1s-1, kd 0.501 1/s): 6.17
pKD (Immobilization level 12000.0 pg/mm2, Rmax 44.0 pg/mm2, ka 461664.392 M-1s-1, kd 0.336 1/s): 6.14
pKD (Immobilization level 13000.0 pg/mm2, Rmax 32.0 pg/mm2, ka 718906.653 M-1s-1, kd 0.399 1/s): 6.25

N[C@H]1CCc2ccc(NC(=O)c3cc(Cl)cc4[nH]ncc34)cc21
pKD (Immobilization level 3900.0 pg/mm2, Rmax 29.0 pg/mm2, ka 348858.596 M-1s-1, kd 0.945 1/s): 5.57
pKD (Immobilization level 4900.0 pg/mm2, Rmax 45.0 pg/mm2, ka 214378.611 M-1s-1, kd 0.858 1/s): 5.4
pKD (Immobilization level 5500.0 pg/mm2, Rmax 42.0 pg/mm2, ka 277409.149 M-1s-1, kd 0.816 1/s): 5.53
pKD (Immobilization level 10000.0 pg/mm2, Rmax 43.0 pg/mm2, ka 267738.182 M-1s-1, kd 1.043 1/s): 5.41
pKD (Immobilization level 12000.0 pg/mm2, Rmax 61.0 pg/mm2, ka 230496.11 M-1s-1, kd 0.784 1/s): 5.47
pKD (Immobilization level 13000.0 pg/mm2, Rmax 48.0 pg/mm2, ka 351322.313 M-1s-1, kd 0.852 1/s): 5.62

N[C@H]1CCCc2ccc(NC(=O)c3cc(Cl)cc4[nH]ncc34)cc21
pKD (Immobilization level 3900.0 pg/mm2, Rmax 27.0 pg/mm2, ka 296746.451 M-1s-1, kd 1.513 1/s): 5.29
pKD (Immobilization level 4900.0 pg/mm2, Rmax 56.0 pg/mm2, ka 115778.511 M-1s-1, kd 1.284 1/s): 4.96
pKD (Immobilization level 5500.0 pg/mm2, Rmax 46.0 pg/mm2, ka 170057.868 M-1s-1, kd 1.305 1/s): 5.12
pKD (Immobilization level 10000.0 pg/mm2, Rmax 44.0 pg/mm2, ka 295859.47 M-1s-1, kd 1.578 1/s): 5.27
pKD (Immobilization level 12000.0 pg/mm2, Rmax 41.0 pg/mm2, ka 173417.805 M-1s-1, kd 0.975 1/s): 5.25
pKD (Immobilization level 13000.0 pg/mm2, Rmax 62.0 pg/mm2, ka 213953.785 M-1s-1, kd 1.191 1/s): 5.25
